Test results from ChEMBL document CHEMBL4513216, “Probing the Open Global Health Chemical Diversity Library for Multistage-Active Starting Points for Next-Generation Antimalarials” (ACS Infect Dis, 2020).
In all, about 68,000 compounds went through this assay and about 2,700 (4%) showed an effect of 50% or more. This excerpt belongs to a sample that is enriched for strong results.

The molecules below were run on Plasmodium berghei (assay: Screen against P. berghei liver stage (PbLuc), transformed with Luciferase, at 2uM). Details: tested at 2 uM.
Type: functional, HepG2

`COc1ccccc1C1CCCN1CC(=O)N1CCC(C(N)=O)CC1` (centres undefined) was tested. Which INHIBITION did it give?
Its INHIBITION is 50.32%.

Which INHIBITION does the source give for `COc1ccccc1[C@@H]1CN(CC(=O)N2CCCCC2)C[C@H]1C(=O)O` here?
Its INHIBITION is -36.91%.

How did the INHIBITION turn out when `CCOC(=O)C1CCN(C(=O)CN2CCCC2c2ccccc2C)CC1` (centres undefined) was run?
Its INHIBITION is -16.19%.

With `Cc1nc(C2CCCNC2)cc(N2CCc3nc(N)sc3C2)n1` (centres undefined) as the molecule, how does the INHIBITION read?
The INHIBITION was 17.41%.

With `Cn1cc(CN2CC[C@H](O)[C@@H]2Cc2ccncc2)cn1` as the molecule, how does the INHIBITION read?
Its INHIBITION is 23.94%.

`O=c1c2sccc2nc2n1CCN(Cc1ccc(F)c(F)c1)CC2` was tested. Which INHIBITION did it give?
The INHIBITION was 15.72%.

How did the INHIBITION turn out when `O=c1c2sccc2nc2n1CCN(Cc1ccsc1)CC2` was run?
Its INHIBITION is 63.66%.

Which INHIBITION does the source give for `O=c1c2sccc2nc2n1CCN(Cc1cccs1)CC2` here?
Its INHIBITION is 15.58%.

With `Cc1ncsc1C(=O)N(C)Cc1ccc(Br)o1` as the molecule, how does the INHIBITION read?
Its INHIBITION is -21.99%.

With `Cc1ccccc1-c1cncc(C2CCN(C3CCOCC3)CC2)n1` as the molecule, how does the INHIBITION read?
Its INHIBITION is 8.63%.

Which INHIBITION does the source give for `Cc1oc(NC(=O)C(C)N2CCN(C(C)(C)CO)CC2)c(C#N)c1C` (centres undefined) here?
Its INHIBITION is 10.1%.

`Cc1oc(NC(=O)C(C)N2CCN(CCO)CC2)c(C#N)c1C` (centres undefined) was tested. Which INHIBITION did it give?
Its INHIBITION is 51.08%.

With `Cc1oc(NC(=O)C(C)N2CCN(C(=O)C3CC3)CC2)c(C#N)c1C` (centres undefined) as the molecule, how does the INHIBITION read?
The INHIBITION was 30.59%.

Which INHIBITION does the source give for `Cn1ncc2c1CN(Cc1cccnc1)CC2COCC1CC1` (centres undefined) here?
The INHIBITION was -12.27%.

How did the INHIBITION turn out when `CCCN1CCN(C(=O)c2ccn(COc3ccc(F)cc3)n2)CC1` was run?
The INHIBITION was -15.49%.

With `CCNC(=O)[C@@H]1C[C@@H](NC(=O)CSC)CN1Cc1ccncc1` as the molecule, how does the INHIBITION read?
Its INHIBITION is 16.05%.

With `O=C(COc1ccc(Cl)cc1)NCc1nncn1C1CC1` as the molecule, how does the INHIBITION read?
The INHIBITION was 24.36%.

How did the INHIBITION turn out when `CCc1nc(C2CCCN(C(=O)CCn3ccccc3=O)C2)no1` (centres undefined) was run?
Its INHIBITION is 54.92%.

For `CC(C)CC(C)N(C)C(=O)CCn1cccn1` (centres undefined), which INHIBITION is on record?
The INHIBITION was 62.51%.

How did the INHIBITION turn out when `O=C(c1cc2cc(I)ccc2[nH]1)N1CCC(Nc2cccnn2)CC1` was run?
Its INHIBITION is 39.72%.

`Cc1cc(C)c(N(CC(O)CNCc2ccccc2)S(C)(=O)=O)c(C)c1` (centres undefined) was tested. Which INHIBITION did it give?
The INHIBITION was 25.73%.

For `CN(C)c1cc(CNC(=O)Nc2cccnc2N2CCCC2)ccn1`, which INHIBITION is on record?
The INHIBITION was -43.4%.

Which INHIBITION does the source give for `Cc1ccc(-n2ccnc2)c(C(=O)NCCOCC2CCCO2)c1` (centres undefined) here?
The INHIBITION was 51.4%.

With `Cc1ncc(CNCC(=O)NCC(F)(F)F)n1-c1ccccc1` as the molecule, how does the INHIBITION read?
The INHIBITION was 48.21%.

With `Cc1ccc(CN2C[C@@H]3CCN(Cc4cccnc4)C(=O)[C@H]3C2)s1` as the molecule, how does the INHIBITION read?
The INHIBITION was 41.38%.

Which INHIBITION does the source give for `NC(=O)CN(CC(=O)NCCc1c(F)cccc1F)C1CCCC1` here?
Its INHIBITION is 14.21%.

With `CC(=O)NCC1CCC2(CCN(c3ncc(C(C)=O)c(C)n3)CC2)O1` (centres undefined) as the molecule, how does the INHIBITION read?
The INHIBITION was 11.37%.

How did the INHIBITION turn out when `Cc1nnc(N2CCOC(C)(C(=O)N(C)C)C2)c2ccccc12` (centres undefined) was run?
Its INHIBITION is 29.68%.

`CCN(CC)C(=O)C1CCC(=O)N(CCc2cccc(F)c2)C1` (centres undefined) was tested. Which INHIBITION did it give?
The INHIBITION was 17.48%.

`CC(C)S(=O)(=O)N1CCCC(c2cccc(C(=O)O)c2)C1` (centres undefined) was tested. Which INHIBITION did it give?
Its INHIBITION is 49.88%.

Which INHIBITION does the source give for `CC(C)(NCC(=O)NCCC#N)c1ccc2c(c1)OCCO2` here?
The INHIBITION was -9.66%.

With `COC1CCN(CCNC(=O)NC(C)c2ccc(F)c(F)c2)CC1` (centres undefined) as the molecule, how does the INHIBITION read?
The INHIBITION was 54.29%.

For `CC(C)Nc1ncccc1C(=O)NC1CC(=O)N(CC(F)(F)F)C1` (centres undefined), which INHIBITION is on record?
Its INHIBITION is 16.87%.

How did the INHIBITION turn out when `COc1ccc(CN2CC[C@H]3[C@H]2CC(=O)N3Cc2cccc(C)n2)cc1` was run?
Its INHIBITION is 3.55%.

Which INHIBITION does the source give for `CCC1(CO)CCN(C(=O)c2cc(COc3ccccc3F)[nH]n2)CC1` here?
The INHIBITION was -64.06%.

How did the INHIBITION turn out when `Cc1ccnc(C2CCN(c3ccnc(C)n3)C2)n1` (centres undefined) was run?
Its INHIBITION is 17.24%.

For `COCc1cncc2c1CCN(C(=O)c1ccoc1C)C2`, which INHIBITION is on record?
Its INHIBITION is 34.02%.

`CCOc1cccc(C(C)NC(=O)N2CCC(C(N)=O)CC2)c1` (centres undefined) was tested. Which INHIBITION did it give?
The INHIBITION was -31.3%.

For `Fc1ccc(CN2CCCn3cnc(COCC4CC4)c3C2)cc1`, which INHIBITION is on record?
Its INHIBITION is 25.48%.

For `N#Cc1ccc(C(=O)N2CC[C@H]3[C@H]2CCN3CC2CC2)cc1`, which INHIBITION is on record?
Its INHIBITION is 5.14%.

Which INHIBITION does the source give for `CC[S+](CC)[c-]1c(=O)[nH]c(=O)n(CCc2ccc(F)cc2)c1=O` here?
The INHIBITION was 9.31%.

`CC1CCN(C(=O)CN2CCC(c3n[nH]c(C4CC4)n3)CC2)CC1` was tested. Which INHIBITION did it give?
Its INHIBITION is -35.26%.

How did the INHIBITION turn out when `Cc1cc(=O)[nH]c(=O)n1-c1cccc(Cl)c1Cl` was run?
Its INHIBITION is -12.39%.

For `Cc1ccc(NC(=O)C2CSCN2C(=O)c2cnccn2)c(C)c1` (centres undefined), which INHIBITION is on record?
The INHIBITION was 51.21%.

`COc1ccc(Br)c(C(=O)NCC2CC2)c1` was tested. Which INHIBITION did it give?
Its INHIBITION is 9.21%.

Which INHIBITION does the source give for `Cc1nc[nH]c1CN(C)CC1CCCN(CCc2ccc(Cl)cc2)C1` (centres undefined) here?
The INHIBITION was -9.17%.

How did the INHIBITION turn out when `CC(Sc1nnnn1C1CCOCC1)C(F)(F)F` (centres undefined) was run?
The INHIBITION was 5.55%.

`CC(C)CNc1cc(-c2c[nH]nc2C2CCN(C(=O)C3CC3)C2)ccn1` (centres undefined) was tested. Which INHIBITION did it give?
The INHIBITION was 13.98%.

`CC(C)(C(=O)N1CCC(C(N)=O)C1)c1ccccc1F` (centres undefined) was tested. Which INHIBITION did it give?
Its INHIBITION is 60.9%.

With `CS(=O)(=O)NCC1CCCN(C(=O)Nc2ccccc2F)C1` (centres undefined) as the molecule, how does the INHIBITION read?
The INHIBITION was -5.61%.

With `O=C(N1CCCCC1)N1CCN(c2ccc(Cl)nn2)C(=O)C1` as the molecule, how does the INHIBITION read?
The INHIBITION was 34.52%.

How did the INHIBITION turn out when `CC(=O)N1CCC2(CC1)COCCN2CCN(C)C` was run?
The INHIBITION was 0.04%.

How did the INHIBITION turn out when `CC(NC(=O)N1CCN(c2ccccc2)CC1)c1nncn1C` (centres undefined) was run?
Its INHIBITION is 50.72%.

For `Cc1nn(C)c(N2CCOCC2)c1CNC1CCN(C2CC2)CC1`, which INHIBITION is on record?
The INHIBITION was 24.65%.

With `CCNc1ncc(C(=O)NCc2ccc(F)c(C(F)(F)F)c2)cn1` as the molecule, how does the INHIBITION read?
Its INHIBITION is -18.6%.

How did the INHIBITION turn out when `CC(SCC(=O)N(C)CC(=O)NC1CC1)c1ccccc1F` (centres undefined) was run?
The INHIBITION was -16.7%.

How did the INHIBITION turn out when `COCCOCC(=O)NCc1ccc(N(C)C)nc1` was run?
Its INHIBITION is 64.08%.

Which INHIBITION does the source give for `Cc1ncc(CNCC(=O)NC2CCCCC2)n1-c1ccccc1` here?
The INHIBITION was 21.97%.

How did the INHIBITION turn out when `Cn1ncc2c(N[C@@H]3C[C@H]4CC[C@@H]3C4)nc(-c3ccncc3)nc21` was run?
The INHIBITION was 67.85%.

Which INHIBITION does the source give for `CC(C)NCC1(COc2ccccc2)C[C@@H](O)[C@@H](O)C1` (some centres undefined) here?
The INHIBITION was 71.58%.

`O=C(CCN1CCCC1=O)Nc1cnn(-c2ccccc2Cl)c1` was tested. Which INHIBITION did it give?
Its INHIBITION is 25.35%.

For `COCC(=O)N1CCn2c(COc3cccnc3)cnc2C1C` (centres undefined), which INHIBITION is on record?
Its INHIBITION is -28.81%.

With `Cc1ccccc1-c1cc(NC(=O)NC2CCC(O)CC2)n(CCO)n1` (centres undefined) as the molecule, how does the INHIBITION read?
The INHIBITION was 14.82%.

For `CCCc1n[nH]c(C2CN(CCCS(C)(=O)=O)CCO2)n1` (centres undefined), which INHIBITION is on record?
The INHIBITION was 2.1%.

For `O=C(NCC1CC1)C1CCC2(CCN(C(=O)c3ccoc3)CC2)O1` (centres undefined), which INHIBITION is on record?
The INHIBITION was 36.99%.

With `CN(C)c1ccc(CNC(=O)NCCc2ccccn2)cn1` as the molecule, how does the INHIBITION read?
Its INHIBITION is 11.2%.

With `O=C1CC(NS(=O)(=O)c2ccc3ccccc3c2)CN1` (centres undefined) as the molecule, how does the INHIBITION read?
Its INHIBITION is 2.11%.

How did the INHIBITION turn out when `COCC(=O)N1CCc2cccc(S(=O)(=O)N3CCOCC3)c2C1` was run?
The INHIBITION was 13.24%.

With `Cc1ncc(CNCC2CCC(C(N)=O)CC2)n1-c1ccccc1` (centres undefined) as the molecule, how does the INHIBITION read?
Its INHIBITION is 72.05%.
